Reference: the supplement of paper PMC10681739

Each sequence was assayed against T1, ETS1 (UniProt P14921) (assay: ETS1 binding intensity (PBM fluorescence), ETS1 alone (arbitrary fluorescence units); higher = stronger binding). Settings: ETS1 concentration 1 nM; RUNX1 concentration 0 nM.
T1 sequence: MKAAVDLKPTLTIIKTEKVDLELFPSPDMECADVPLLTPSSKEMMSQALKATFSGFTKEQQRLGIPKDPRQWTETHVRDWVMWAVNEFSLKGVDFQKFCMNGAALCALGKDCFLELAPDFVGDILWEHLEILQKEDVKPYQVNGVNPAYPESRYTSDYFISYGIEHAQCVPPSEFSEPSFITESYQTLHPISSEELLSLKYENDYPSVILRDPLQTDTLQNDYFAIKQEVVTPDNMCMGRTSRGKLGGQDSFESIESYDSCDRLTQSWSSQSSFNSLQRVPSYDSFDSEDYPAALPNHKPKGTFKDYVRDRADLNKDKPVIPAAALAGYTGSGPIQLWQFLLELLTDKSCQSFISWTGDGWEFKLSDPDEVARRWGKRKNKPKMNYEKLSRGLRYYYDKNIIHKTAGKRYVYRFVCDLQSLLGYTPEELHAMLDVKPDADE
Description: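 Cooperative genomic-context PBM: 36-bp genomic probes with neighbouring ETS1 and RUNX1 sites, double-stranded on Agilent 4x180k arrays. Full-length recombinant human ETS1 (1 nM) was incubated alone or with RUNX1 (25 nM) and detected with anti-ETS1 antibody plus Alexa488 secondary. Value is the median fluorescence intensity over 4 replicate spots; the ETS1+RUNX1 data were normalised to the ETS1-only data using probes without RUNX1 sites. The 36-bp variable region sits on the array probe with constant linker/primer flanks that are not printed.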

Question: AAGAACCTAGAGGATGTGTGGTTTTATGTGCAGGGT was tested. Which ETS1 binding intensity did it give?
Answer: 710

Question: Which ETS1 binding intensity does the source give for TCCGGAAATAGATAATATCTAGTTAAACCTCAAAAT here?
Answer: 1540

Question: AAAGGGAAGTTGGCGGGAGTTCAAAACCACCGGGGC was tested. Which ETS1 binding intensity did it give?
Answer: 347

Question: How did the ETS1 binding intensity turn out when ATTCTGCATCCTGTGCTCTTTCCATGAGACCACAAA was run?
Answer: 448

Question: With GAAGAGAAAGGAAACGGCTCGCGGTTTCTGGGGTTC as the sequence, how does the ETS1 binding intensity read?
Answer: 822

Question: How did the ETS1 binding intensity turn out when GCACGCCATCGAGGAAGTGGGTTTACTGTGTATTTC was run?
Answer: 916

Question: With GTATTTATTTCCTCTTCGAAGAAATGCGGGGGTGCC as the sequence, how does the ETS1 binding intensity read?
Answer: 473

Question: Which ETS1 binding intensity does the source give for GGTGCCAAGGGCAGAGGATGTGGTGAGGTGTGGAGG here?
Answer: 999

Question: For CGAGGGAGCCGGAAAGATGGTGGTTACCAGATCTGC, which ETS1 binding intensity is on record?
Answer: 608

Question: Which ETS1 binding intensity does the source give for GCCAGGAGGACTTCCGGGTGGGTGTGGTATCTGCGA here?
Answer: 1320

Question: For GGTCACATCCTTTCCCTTCTGTGTCTCAGCCGCAGT, which ETS1 binding intensity is on record?
Answer: 421

Question: How did the ETS1 binding intensity turn out when ACTATTTTTAGACTTCCCCACCCCGCAGTTTCAAGG was run?
Answer: 601

Question: For GGTTCATTTCCTTTTCCTCCTTGTGGTATAAAAGAG, which ETS1 binding intensity is on record?
Answer: 697

Question: GGCCTTCTGCCTACATCCTGCGGCGCCCGCGACCCG was tested. Which ETS1 binding intensity did it give?
Answer: 679

Question: CAGGCCTGTGATTTCCTCTGAGTGGTTTTCTTGGCC was tested. Which ETS1 binding intensity did it give?
Answer: 465

Question: How did the ETS1 binding intensity turn out when CGGCACCCTCCTTCCTCCCTGCCAACCGCCTCCACC was run?
Answer: 556

Question: Which ETS1 binding intensity does the source give for AGGGAGCCCTCCATTTCCTGCCCACATTTGTCACCT here?
Answer: 2360

Question: For TCTTTGAGAAGCGGATGTGGTAAACTTGCCTCTGTT, which ETS1 binding intensity is on record?
Answer: 5970

Question: For GTGCTCCTCGCTTCCTCCGCGGTCTTCCGAGCGGTC, which ETS1 binding intensity is on record?
Answer: 465

Question: For TTACGTTAAGGAGGAAACTCTGTGGTTAAACTGTAG, which ETS1 binding intensity is on record?
Answer: 597

Question: AGCAGGAAGTATGTTGAAAGTCATAACCACAGCAAA was tested. Which ETS1 binding intensity did it give?
Answer: 908

Question: ACCAGCCCAGGAAGCATCTGCGGTTCAAGTGGCCAC was tested. Which ETS1 binding intensity did it give?
Answer: 452

Question: For CGCCGGCTCCCGGATGTTGTGGGGATCAGCGCCCGC, which ETS1 binding intensity is on record?
Answer: 3270

Question: GAGTGGGCGGAAATCCGTGCCTGGCAGACCACAAAG was tested. Which ETS1 binding intensity did it give?
Answer: 1320

Question: With GGAGGGGAGCAGGAAGCTGAGGTTTTGTGAGTCAGA as the sequence, how does the ETS1 binding intensity read?
Answer: 1090

Question: With GAAGCTACTCTGGTTTCCTGTGGTTTTCTGAGCACT as the sequence, how does the ETS1 binding intensity read?
Answer: 597

Question: For GTGCAGGCAATGAGGATGTTGTGGGGGAGACAGGGA, which ETS1 binding intensity is on record?
Answer: 746

Question: With TCAAGAGGGTGTGGAGGAAGTGGGTTACAAGCACTT as the sequence, how does the ETS1 binding intensity read?
Answer: 1450

Question: For GACACGTCTTTGGAAGGATGTGGTTGCCGTGGGTTT, which ETS1 binding intensity is on record?
Answer: 724

Question: Which ETS1 binding intensity does the source give for TTGTCTGCATCCTGTGCTGTGTGGTAGCTCTGGGTT here?
Answer: 510

Question: AGACCCGGAAATGGTGGGTGTTTCTTGCAACCACGG was tested. Which ETS1 binding intensity did it give?
Answer: 1810

Question: How did the ETS1 binding intensity turn out when AGCGGCCGAAGGAAGTGACGTTTGCGGCAGTAAGGC was run?
Answer: 997

Question: With CAGCCCTAGCGAGTTTCCTGCGGGGAAGGGCATTCC as the sequence, how does the ETS1 binding intensity read?
Answer: 537

Question: How did the ETS1 binding intensity turn out when CTGCCCACCGGAAACGATGGCGCGAGGCCGCAGAGC was run?
Answer: 6160

Question: Which ETS1 binding intensity does the source give for GGCCCCTGCTTCCGGGTGTGACGCGAACCGCGGGCA here?
Answer: 616

Question: For CCATTCTTCCGGTGGAGATGGCTGCGGCCGTGGCGG, which ETS1 binding intensity is on record?
Answer: 568

Question: For AGAAGCTGCACCCGGAAATGAAACCACCAGGACCTC, which ETS1 binding intensity is on record?
Answer: 4630

Question: For ACCTCAAGCCCAGGATGTGGTTTGGCCACTATTGAG, which ETS1 binding intensity is on record?
Answer: 1310

Question: How did the ETS1 binding intensity turn out when GTATGGGAAGTGATCTGGCTGCAAACCGCAAGAGAG was run?
Answer: 549

Question: Which ETS1 binding intensity does the source give for CACTTCCCGTGGGAGGATCTTGGGCTGCGGCTAGGG here?
Answer: 421
